In PubChem BioAssay AID652115 (Broad Institute, 2013):
Among all 330,000 compounds or so, about 3,800 (1.2%) were called active. Cut-off read from the data, not from the text of the source: active = inhibition above about 15%; inconclusive = no clear call, values can overlap the other calls; inactive = below that. The list comes from a sample in which actives are over-represented; it also holds similar structures and randomly drawn compounds.

biological target: NAD-dependent protein deacylase sirtuin-5, mitochondrial (Homo sapiens) (UniProt Q9NXA8); test: SIRT5 desuccinylase inhibitors, primary screen, biochemical, fluorescence imaging, single point, set 5 (AID 652115); conditions: Purified SirT5, succinyl-peptide AMC, trypsin-coupled fluorescence; at 15 µM; active compounds read high
Sequence (Q9NXA8 whole entry, looked up): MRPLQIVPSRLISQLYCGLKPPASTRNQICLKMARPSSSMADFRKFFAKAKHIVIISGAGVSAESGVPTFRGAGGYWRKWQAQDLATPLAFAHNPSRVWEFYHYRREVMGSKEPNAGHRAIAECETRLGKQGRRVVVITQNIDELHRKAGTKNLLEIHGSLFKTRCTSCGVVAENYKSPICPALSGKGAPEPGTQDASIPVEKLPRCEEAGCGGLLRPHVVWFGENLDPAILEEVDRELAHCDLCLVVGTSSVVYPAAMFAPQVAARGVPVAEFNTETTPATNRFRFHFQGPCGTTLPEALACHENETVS

inhibition, inactive:
C[C@H](CO)N1C[C@H](C)[C@@H](CN(C)C)Oc2ncc(-c3cccc(F)c3)cc2C1=O -1.97%
CO[C@H]1O[C@H](CO)[C@@H](OC(=O)Nc2ccccc2-c2ccccc2)[C@H](OC(=O)Nc2ccccc2)[C@H]1OC(=O)Nc1ccccc1 8.45%
COCCN1C(=O)N[C@@H](c2ccccc2)C(C(=O)OC)=C1C -1.66%
COc1cccc(S(=O)(=O)Nc2ccc3c(c2)C(=O)N(C)C[C@@H](OC)[C@@H](C)CN[C@@H](C)CO3)c1 5.28%
C[C@H](CO)N1C[C@H](C)[C@@H](CN(C)S(C)(=O)=O)OCCCC[C@H](C)Oc2ccc(NC(=O)Nc3cccc4ccccc34)cc2C1=O -3.3%
CC(C)Oc1ccc(C(=O)NCC(=O)Nc2ccc3c(c2)CCC3)cc1 -4.19%
C[C@@H]1CN([C@H](C)CO)C(=O)c2cc(NS(=O)(=O)c3cccs3)ccc2O[C@@H]1CN(C)Cc1ccc(C(F)(F)F)cc1 2.33%
COc1ccc(S(=O)(=O)Nc2ccc3c(c2)C(=O)N([C@H](C)CO)C[C@@H](C)[C@H](CN(C)Cc2ccccc2)O3)cc1 5.6%
O=C(Cc1ccncc1)N[C@@H]1CC[C@H](CCn2cc(-c3ccccc3F)nn2)O[C@H]1CO 1.05%
Cc1ccccc1S(=O)(=O)N[C@H]1CC[C@H](CCn2cc(-c3ccc(F)cc3)nn2)O[C@H]1CO -0.59%
C[C@@H]1CN([C@@H](C)CO)C(=O)c2cc(/C=C/c3ccccc3)cnc2O[C@H]1CN(C)C(=O)Nc1ccc(C(F)(F)F)cc1 8.54%
CC(=O)c1nc2ccccc2n1Cc1ccccc1 -2.51%
O=C(c1cccs1)N(Cc1cc2ccccc2[nH]c1=O)CC1CCCO1 (centres undefined) 0.632%
C[C@@H]1CCCCO[C@@H](CN(C)S(C)(=O)=O)[C@H](C)CN([C@@H](C)CO)C(=O)c2cc(NS(=O)(=O)c3cccs3)ccc2O1 -3.17%
Cc1cccc(OCC(=O)Nc2ccccc2F)c1 -2.03%
COCC(C)n1c(SCc2ccc(C(=O)OC)o2)nc2ccccc2c1=O (centres undefined) 1.17%

inhibition, active:
C=CC1=C(C(=O)O)N2C(=O)[C@@H](NC(=O)/C(=N\OCC(=O)O)c3csc(N)n3)[C@H]2SC1 31.1%
Cc1ccc(S(=O)(=O)N(C)C[C@@H]2OCCCC[C@@H](C)Oc3ccc(NS(=O)(=O)c4ccc(F)cc4)cc3C(=O)N([C@H](C)CO)C[C@H]2C)cc1 19.9%
Cc1ccc(NC(=O)Cn2sc3ccccc3c2=O)cc1 19.6%
